We go through six molecules from PubChem BioAssay.

Inconclusive results are not listed. Calls of active or inactive are those of the source.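 The calls were made as follows, unless noted: active = RAM network inhibition above 8.4% in each of two replicates, 3 SD over the compound average; inconclusive = above 8.4% inhibition in only one replicate; inactive = 8.4% inhibition or less in each replicate.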

A short description of test [1]: OD615 S. cerevisiae growth inhibition, permissive medium, pilot counter-assay, permissive growth control for S. cerevisiae lifespan shortening project (AID 705;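 active = growth inhibition above 25% in both replicates, a cutoff set 3 SD above the mean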). Conditions: OD615, 24 h, at 10 µM, stronger effect = higher value.
Test [2] is described as follows: Restrictive medium S. cerevisiae growth inhibition, OD615, pilot screen of yeast lifespan reduction project, restrictive growth control (AID 706;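 active = growth inhibition above a set limit, 3 SD over mean compound inhibition, in both replicates, cut at about 43% in these data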;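 also: modified DeaD lifespan yeast strain shifted to restrictive glucose medium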). The settings on record: OD615, 48 h, at 10 µM, stronger effect = higher value.
Test [3] can be described thus: viability gain of MRP-1-high H69AR cells under doxorubicin, pilot screen, MRP-1 activator project, CellTiter-Glo, duplicate (AID 807;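 active = viability increase at or above a cutoff of the median across tested compounds plus 3 SD, cut at about 8.5% in these data, passing the limit was not always enough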;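 also: compound pretreatment 18-22 h then 72 h combined with doxorubicin; 0% = doxorubicin alone and 100% = vehicle without doxorubicin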). The settings on record: H69AR viability with doxorubicin, CellTiter-Glo luminescence; at 10 µM; stronger effect = higher value.
The nature of test [4]: growth suppression of beta-catenin knockout HCT116, pilot screen, human colon tumor cells (AID 823;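 active = cell viability at or below a set limit in both duplicate runs, the limit being the all-compound median minus 4 SD, cut at about 23% in these data, passing the limit was not always enough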;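 also: 0% = wells killed by 20 µM Hyamine and 100% = untreated DMSO cell wells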). Conditions: CellTiter-Glo, 60 h, at 10 µM, stronger effect = lower value.
The nature of test [5]: growth suppression of PTEN-deleted HCT116, pilot screen, cell-based, HCT116 clonal line, CellTiter-Glo (AID 824;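 active = viability at or below 27.92% in each of two runs, the all-compound median minus 4 SD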;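 also: 0% = 20 µM Hyamine control and 100% = vehicle cell control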). The settings on record: 60 h, at 10 µM, stronger effect = lower value.
Test [6] is described as follows: inhibitors of the yeast RAM network, pilot screen, dse1pr::URA3 reporter, 5-FOA selection (AID 869;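 active = inhibition over a set limit, the all-compound mean plus 3 SD, in both replicate runs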;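 also: 0% = DMSO wells with no growth and 100% = 10 µM 1-NA-PP1 with full growth; RAM network block rescues cells from 5-FOA so hits raise OD615 growth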). Conditions: S. cerevisiae dse1pr::URA3 5-FOA growth, OD615, 2 d, at 10 µM, stronger effect = higher value.
A short description of test [7]: RAM signaling pathway blockade in yeast – S. cerevisiae, Pdr1DBD-CYC8 efflux-inhibited sensitized strain, primary screen (AID 1298).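 Also: 0% = DMSO untreated cells without growth and 100% = 10 µM 1-NA-PP1 full growth; higher means more yeast growth rescued from 5-FOA killing.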 The settings on record: S. cerevisiae cbk1-as DSE1-URA3 strain, 5-FOA growth OD615, 2 d; at 50 µM; stronger effect = higher value.
Test [8] addresses Pantothenate synthetase (Mycobacterium tuberculosis (strain ATCC 25618 / H37Rv)) (UniProt P9WIL5). The test is described as follows: Recombinant Mtb pantothenate synthetase (PanC) inhibitors, coupled enzyme, confirmatory (AID 375; call rule not given here;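 also: 0% = full reaction with vehicle and 100% = no enzyme background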). Conditions: coupled enzyme assay; at 10 µM, stronger effect = higher value.
Test [9] can be described thus: SK-BR-3 cell growth inhibitors, pilot screen, 24 h, human (AID 572;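 active = viability at or below 10% of carrier control in both of two separate runs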;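 also: compound exposure lasted between 18 and 24 h rather than exactly 24 h; 100% = carrier-treated control wells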). Conditions: SK-BR-3 viability, CellTiter-Glo luminescence, at 10 µM, stronger effect = lower value.
Test [10] can be described thus: HUVEC growth inhibition – cell-based, human, primary screen (AID 575;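 active = viability at or below 30% in both replicate assays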;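 also: 100% = median of untreated cell wells with 0.1% DMSO on each plate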). Conditions: HUVEC proliferation, CellTiter-Glo luminescence, 72 h; at 10 µM; stronger effect = lower value.
Test [11] is described as follows: growth inhibitors of H69AR lung tumor, primary screen, human, duplicate replicates (AID 580;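 active = viability at or under a set limit in both replicates, limit being median viability minus 3 SD, cut at about 48% in these data, passing the limit was not always enough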;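 also: 100% = mean luminescence of untreated wells and 0% = no signal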). Conditions: H69AR lung tumor cells viability, ATP luminescence, 72 h; at 10 µM; stronger effect = lower value.
Test [12] in a line: reversal of MRP1-mediated doxorubicin resistance, pilot screen, H69AR cells, doxorubicin co-treatment (AID 601;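 active = viability loss from added drug above about 55%, and viability with drug at most 40%, in both replicates, limit read from the data, passing the limit was not always enough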). The settings on record: CellTiter-Glo, 72 h, at 10 µM; for differential viability (reversal): stronger effect = higher value.
Test [13] can be described thus: 384-well plate pilot, post-Golgi transport modulator project, inhibition of yeast transport mutant growth (AID 636; in the data active = inhibition above about 31%). Conditions: absorbance 615 nm, about 18 h, stronger effect = higher value.
Test [14] can be described thus: growth suppression of yeast trafficking mutant, preliminary HTS, modulators of trafficking downstream of Golgi apparatus project, 1536-format plate, OD 615 nm (AID 637; in the data active = inhibition above about 30%). Conditions: yeast transport mutant growth, absorbance 615 nm, 18 h; stronger effect = higher value.
Test [15] in a line: reducers of endogenous Her2 protein level, primary screen, SKBR3 breast tumor cells, AlphaScreen, ATP viability (AID 461;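 active = Her2 level under about 52% in both replicate screens, with viability over 70% of control, limit read from the data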;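 as to Her2 level: lower value means less Her2 protein in the cells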;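 as to viability: percent of carrier control wells set as 100% viability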). The settings on record: 18-24 h, measured here: SKBR3 viability, ATP luminescence, at 10 µM.
For test [16], the target named is Receptor tyrosine-protein kinase erbB-2 (Homo sapiens) (UniProt P04626). The test is described as above. Conditions: 18-24 h, at 10 µM, stronger effect = lower value.
Where [17] appears, read: H69AR cells + 2 uM doxorubicin, measured here: viability with 2 uM doxorubicin, stronger effect = lower value.
The mark [18] stands for this setting: H69AR cells, compound alone cytotoxicity.

Sequence of Pantothenate synthetase (Mycobacterium tuberculosis (strain ATCC 25618 / H37Rv)) (P9WIL5 whole entry, looked up): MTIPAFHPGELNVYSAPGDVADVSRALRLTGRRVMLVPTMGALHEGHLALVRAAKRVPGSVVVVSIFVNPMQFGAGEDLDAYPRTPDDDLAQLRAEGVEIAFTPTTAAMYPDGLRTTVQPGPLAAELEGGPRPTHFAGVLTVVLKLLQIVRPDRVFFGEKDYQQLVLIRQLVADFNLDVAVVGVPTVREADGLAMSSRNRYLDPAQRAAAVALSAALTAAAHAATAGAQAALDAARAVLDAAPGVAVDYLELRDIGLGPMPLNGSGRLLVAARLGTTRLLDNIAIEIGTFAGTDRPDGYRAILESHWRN
Sequence of Receptor tyrosine-protein kinase erbB-2 (Homo sapiens) (P04626 whole entry, looked up): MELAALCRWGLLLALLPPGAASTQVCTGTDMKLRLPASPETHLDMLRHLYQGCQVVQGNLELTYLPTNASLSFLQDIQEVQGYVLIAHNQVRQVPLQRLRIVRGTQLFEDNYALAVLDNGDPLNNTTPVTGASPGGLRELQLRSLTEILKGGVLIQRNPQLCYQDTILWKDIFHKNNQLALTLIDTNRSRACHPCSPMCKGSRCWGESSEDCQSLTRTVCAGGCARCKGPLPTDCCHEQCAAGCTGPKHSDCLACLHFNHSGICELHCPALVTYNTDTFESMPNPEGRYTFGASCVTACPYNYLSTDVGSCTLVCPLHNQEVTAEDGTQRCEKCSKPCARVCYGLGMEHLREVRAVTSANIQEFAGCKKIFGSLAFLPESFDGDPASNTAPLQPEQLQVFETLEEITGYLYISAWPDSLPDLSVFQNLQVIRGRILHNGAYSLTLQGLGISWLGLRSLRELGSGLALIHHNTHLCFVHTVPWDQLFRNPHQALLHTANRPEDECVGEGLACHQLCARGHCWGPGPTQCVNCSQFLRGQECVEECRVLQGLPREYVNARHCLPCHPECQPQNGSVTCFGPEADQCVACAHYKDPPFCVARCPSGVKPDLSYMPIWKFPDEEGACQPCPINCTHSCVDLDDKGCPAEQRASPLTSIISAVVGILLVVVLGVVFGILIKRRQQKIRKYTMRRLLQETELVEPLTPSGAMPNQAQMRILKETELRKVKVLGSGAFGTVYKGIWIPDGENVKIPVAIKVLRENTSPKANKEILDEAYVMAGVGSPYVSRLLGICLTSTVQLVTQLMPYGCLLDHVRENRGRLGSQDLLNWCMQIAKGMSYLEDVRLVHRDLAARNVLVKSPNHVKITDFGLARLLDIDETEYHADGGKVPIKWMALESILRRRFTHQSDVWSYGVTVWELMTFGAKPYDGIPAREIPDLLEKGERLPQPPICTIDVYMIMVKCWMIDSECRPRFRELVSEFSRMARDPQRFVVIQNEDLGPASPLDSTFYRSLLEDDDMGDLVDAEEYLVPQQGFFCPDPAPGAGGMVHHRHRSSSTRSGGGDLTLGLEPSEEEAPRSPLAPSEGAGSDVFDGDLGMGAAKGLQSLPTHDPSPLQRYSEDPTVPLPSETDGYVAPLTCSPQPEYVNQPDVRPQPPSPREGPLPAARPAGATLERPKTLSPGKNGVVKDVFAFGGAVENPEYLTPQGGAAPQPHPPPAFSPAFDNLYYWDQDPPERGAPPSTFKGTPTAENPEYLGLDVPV

In the case of `O=C(Cc1ccccc1)Oc1cccc(N2C(=O)CCC2=O)c1`, the figures for the growth inhibition in test [1] and in test [2] were -15.7% (inactive) and -12.2% (inactive), respectively. In addition, the viability increase in test [3] was -0.69% (inactive). The figures for the viability in test [4] and in test [5] were 101% (inactive) and 94.8% (inactive), respectively. Further, the inhibition in test [6] is 1.23% (inactive). In addition, in [7], the RAM network inhibition was 3.42% (inactive).
Take `O=C(C(Cc1ccccc1)NS(=O)(=O)c1ccc(F)cc1)N1CCC2(CC1)OCCO2` (configuration not stated): the inhibition in [8] is 0% (inactive); in test [13], -0.13% (inactive); in [14] it was -0.16% (inactive); in test [6], -0.725% (inactive). Moreover, the viability in [9] was 95% (inactive); in [10] it was 94.2% (inactive); in test [11] it was 79% (inactive); in test [12] (setting [17]), 63.4%; in test [12] (setting [18]) it was 79%; in test [4], 95.4% (inactive). The viability in test [5] was 93.5% (inactive). In addition, the differential viability (reversal) in test [12] (H69AR cells + 2 uM doxorubicin) is 15.6% (inactive). In addition, the growth inhibition in test [1] was -6.55% (inactive); in [2], -17.2% (inactive). Besides, the viability increase in [3] is -3.5% (inactive). Moreover, the RAM network inhibition in [7] is 0.31% (inactive).
Consider `COc1ccccc1/C=C1/C(=N/O)C2CCN1CC2`, for which the inhibition is 0% (inactive) in test [8], -2.34% (inactive) in test [13], 0% (inactive) in test [14] and 0.7% (inactive) in test [6]. The viability is 104% in test [15]; 104% (inactive) in [9]; 109% (inactive) in test [10]; 104% (inactive) in test [11]; 95% in test [12] (setting [17]); 104% in [12] (setting [18]). In addition, the viability in test [4] was 99.8% (inactive); in [5], 99.4% (inactive). Also, the Her2 level in test [16] was 102% (inactive). For the same molecule, the differential viability (reversal) in [12] (H69AR cells + 2 uM doxorubicin) was 8.7% (inactive). For the same molecule, the growth inhibition was -14.3% (inactive) in test [1] and -13.2% (inactive) in test [2]. For the same molecule, the viability increase in [3] is -1.4% (inactive). Further, the RAM network inhibition in test [7] is 6.29% (inactive).
As to `CC(CO)(CO)N=Cc1c(O)n(-c2cccc3ccccc23)c(=O)[nH]c1=O`, the figures for the growth inhibition in [1] and in test [2] were -9.27% (inactive) and -18.2% (inactive), respectively. For the same molecule, the viability increase in [3] is -1.01% (inactive). The values for the viability in test [4] and in test [5] were 95.8% (inactive) and 99% (inactive), respectively. Besides, the inhibition in test [6] is 0.52% (inactive). The RAM network inhibition in [7] is 4.06% (inactive).
`C=CCOC(=O)COc1cc(C)cc2oc(=O)c3c(c12)CCC3`: the inhibition was 1% (inactive) in test [8], -5.73% (inactive) in test [13], -0.73% (inactive) in [14] and 1.63% (inactive) in test [6]. For the same molecule, the viability in [9] is 81% (inactive); in [10], 97.2% (inactive); in test [11] it was 84.4% (inactive); in test [12] (setting [17]) it was 86.7%; in test [12] (setting [18]), 84.4%; in test [4], 90.7% (inactive). In addition, the viability in test [5] is 99.4% (inactive). In test [12] (H69AR cells + 2 uM doxorubicin), the differential viability (reversal) was -2.28% (inactive). The growth inhibition is -7.89% (inactive) in test [1] and -2.46% (inactive) in test [2]. Moreover, the viability increase in test [3] was -0.23% (inactive). Also, the RAM network inhibition in test [7] was 6.89% (inactive).
As for `CC(=O)Nc1ccc(OC(=O)c2ccccc2N)cc1`, the inhibition in test [8] was 0% (inactive); in test [13] it was -0.13% (inactive); in [14], -9.5% (inactive); in [6], 1.02% (inactive). Also, the viability is 100% in test [15]; 100% (inactive) in test [9]; 93.5% (inactive) in test [10]; 99.3% (inactive) in test [11]; 90.1% in test [12] (setting [17]); 99.3% in [12] (setting [18]). Moreover, the results for the viability in [4] and in test [5] were 107% (inactive) and 102% (inactive), respectively. Besides, the Her2 level in test [16] is 118% (inactive). Moreover, in test [12] (H69AR cells + 2 uM doxorubicin), the differential viability (reversal) is 9.29% (inactive). For the same molecule, the growth inhibition in test [1] is -7.19% (inactive); in test [2] it was -9.05% (inactive). The viability increase in [3] is 1.42% (inactive). For the same molecule, in test [7], the RAM network inhibition was 0.27% (inactive).
